This is an account of results in PubChem BioAssay (NCATS).

SMILES strings stand for the structures. Records with an inconclusive call do not appear. Entries that show only a call come without a potency. Active and inactive are the calls of the source. The call rests on the fitted dose curve; in most records, active means well fitted cell-killing curve with a large enough effect; inconclusive means small, poorly fitted or top-dose-only effect, or effect the other way; inactive means flat fitted curve, though single readings scatter.

The test has as its system Tov112D. Kind of test: Primary qHTS to identify gynecologic anti-cancer compounds using libraries of approved drugs and bioactive compounds (AID 1345084). Further: nearly all actives have a fitted effect of over 55% in size. To be noted: Gynecologic cancer cell panel viability, ATPlite luminescence, 48 h; series mostly up to 57.5 µM. The method, boiled down: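 Cells, 1,000 per well, plated 16 h, then exposed 48 h at 37 C to compounds. Viability by ATPlite luminescence after 15 min at room temperature.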
Regarding `CC1(C)CCC(C)(C)c2cc3c(cc21)Sc1ccccc1N=C3c1ccc(C(=O)O)cc1`, the Potency entry is “inactive”.

In the case of `O=C(O)c1n[nH]c2c1C[C@H]1C[C@@H]21`, the Potency result is “inactive”.

For `COc1cc(C2Oc3c(O)cc(CCCO)cc3C2CO)ccc1O[C@H]1O[C@H](C)[C@@H](O)[C@H](O)[C@@H]1O` (stereo partly drawn), the Potency result is “inactive”.

Take `CC(=C/C(=O)O)/C=C/[C@]1(O)[C@@]2(C)CO[C@]1(C)C[C@H](O[C@@H]1O[C@H](CO)[C@@H](O)[C@H](O)[C@H]1O)C2`: the Potency result was “inactive”.

Regarding `CC1(C)CC[C@]2(C(=O)O)CC[C@]3(C)C(=CCC4[C@@]5(C)C[C@H](O)[C@H](O[C@@H]6OC[C@H](O)[C@H](O)[C@H]6O)[C@@](C)(CO)C5CC[C@]43C)[C@@H]2C1` (stereo partly drawn), the Potency result was “inactive”.

As to `C1CCN2CC3C[C@@H](CN4CCCC[C@@H]34)[C@H]2C1`, the Potency result was “inactive”.

On to `COc1ccc(C)c2sc(NC(=O)c3ccncc3)nc12`, for which the Potency result was “inactive”.

`CC(C)[C@@H](C)/C=C/[C@@H](C)[C@H]1CC[C@H]2C3=CC=C4C[C@@H](O)CC[C@]4(C)[C@H]3CC[C@]12C`: the Potency result is “inactive”.

In the case of `COc1ccccc1CC(C(=O)O)N(C)C(=O)c1ccccc1` (stereo not drawn), the Potency entry is “inactive”.

For the compound `C=C1[C@@H]2[C@H]3OC(=O)C(=C)[C@@H]3CC[C@@](C)(O)[C@@H]2C[C@@H]1O[C@@H]1O[C@H](CO)[C@@H](O)[C@H](O)[C@H]1O`, the Potency entry was “inactive”.

Consider `COCCCNCC1COc2ccccc2O1` (stereo not drawn), for which the Potency result was “inactive”.

For `COc1cc(/C=C/C(=O)OC2CC(OC(C)=O)C(OC(C)=O)C3C2CCC2C(=O)OC(c4ccoc4)CC23C)ccc1O[C@@H]1O[C@H](CO)[C@@H](O)[C@H](O)[C@H]1O` (stereo partly drawn), the Potency result is “inactive”.

In the case of `CO[C@@H]1CC[C@H](OC[C@]2(COC(=O)c3ccc(C)[nH]3)[C@H](OC(C)=O)CC[C@@]3(C)[C@@H]4CC=C(C)[C@@H](C5=C(O)C(=O)OC5O)[C@]4(C)CC[C@@H]32)O[C@H]1C` (stereo partly drawn), the Potency entry was “inactive”.

For the compound `C=C1CCC2C(OC(=O)C2(O)COC(C)=O)C2C(=C)C(O)CC12` (stereo not drawn), the Potency result was “inactive”.

With `CC1=C2C=C(CO)C(CO)CCC2(C)CCC1=O` (stereo not drawn), the Potency entry is “inactive”.

With `C=C1[C@H]2CC[C@]3(O)[C@@](CC[C@@H]4[C@](C)(C(=O)O)CCC[C@]43C)(C2)[C@H]1OC(=O)/C(C)=C\C`, the Potency entry was “inactive”.

With `O=C(O[C@H]1[C@@H]2C=CO[C@@H](O[C@@H]3O[C@H](CO)[C@@H](O)[C@H](O)[C@H]3O)[C@@H]2[C@@]2(CO)O[C@@H]12)c1ccc(O)cc1`, the Potency entry is “inactive”.

As to `CC(C)(O)/C=C1/C(=O)C(C)(C)C(=O)C(C)(C)C1(O)O[C@@H]1O[C@H](COC(=O)c2cc(O)c(O)c(O)c2)[C@@H](O)[C@H](O)[C@H]1O` (stereo partly drawn), the Potency entry was “inactive”.

Consider `CN1CC[C@@H](NC(=O)Nc2ccc(C#N)cc2)C[C@@H]1c1nc2ccccc2[nH]1`, for which the Potency entry is “inactive”.

As to `C[C@H]1[C@H](C)CC[C@]2(C(=O)O[C@@H]3O[C@H](CO)[C@@H](O)[C@H](O)[C@H]3O)CC[C@]3(C(=O)O)C(=CCC4[C@@]5(C)CC[C@H](O[C@@H]6O[C@H](CO)[C@@H](O)[C@H](O)[C@H]6O)C(C)(C)C5CC[C@]43C)[C@H]12` (stereo partly drawn), the activity change, negative = cytotoxicity was 2.01% [at 11.6 µM] (inactive).

`c1nc(NC2CCCCCC2)c2cc(CNC[C@H]3CCCO3)sc2n1`: the Potency result was “inactive”.

With `CCNC(=O)[C@H]1O[C@H](n2cnc3c(NCC(c4ccccc4)c4ccccc4)nc(C(=O)NCCNC(=O)NC4CCN(c5ccccn5)CC4)nc32)[C@H](O)[C@@H]1O`, the Potency result is “inactive”.

On to `CC1CC(=O)C2=C(O1)OC1(C)CCC3C(C)(C)C=CC(=O)C3(C)C1C2` (stereo not drawn), for which the Potency entry is “inactive”.

`COc1ncc(-c2ccc3c(Nc4cc(Oc5cc(F)cc(F)c5)cc(C(=O)O)c4)c(S(=O)(=O)NC4CC4)cnc3c2)c(OC)n1`: the Potency entry is “inactive”.

Turning to `CC(=O)O[C@@H]1[C@H]2[C@@H](OC(=O)c3ccccc3)[C@@H](C)C[C@]2(O)[C@H](OC(C)=O)[C@@]2(C)[C@@H]3CC(C)(C)C(=O)[C@]3(OC(C)=O)C[C@@]12C`, the Potency result was “inactive”.

For the compound `COc1ccc(/C=C/C(=O)O[C@@H]2[C@@H](OC(C)=O)[C@@H](OC(C)=O)[C@H](O[C@H]3[C@@H]4C=CO[C@@H](O[C@@H]5O[C@H](CO)[C@@H](O)[C@H](O)[C@H]5O)[C@@H]4[C@@]4(CO)O[C@@H]34)O[C@H]2C)cc1O`, the Potency entry is “inactive”.

For `CC1=CC(=O)OC(C)(CC(C)(O)C(=O)O)C1` (stereo not drawn), the Potency result is “inactive”.

On to `O=C(OCc1cccc(O)c1O[C@@H]1O[C@H](CO)[C@@H](O)[C@H](O)[C@H]1O)C1(O)C(=O)C2C=CC1C1C=CC(=O)C(O)(C(=O)OCc3cccc(O)c3O[C@@H]3O[C@H](CO)[C@@H](O)[C@H](O)[C@H]3O)C21` (stereo partly drawn), for which the activity change, negative = cytotoxicity is 2.56% [at 11.6 µM] (inactive).

For the compound `C[C@H]1[C@H](C)CC[C@]2(C(=O)O)CC[C@]3(C)C(=CC[C@@H]4[C@@]5(C)C[C@@H](O)[C@H](O)[C@@](C)(CO)[C@@H]5CC[C@]43C)[C@H]12`, the Potency result is “inactive”.

With `COc1cc(C[C@H]2COC(=O)[C@@H]2Cc2ccc(O)c(OC)c2)ccc1O`, the Potency result is “inactive”.

`COC(=O)C1=CO[C@@H](O[C@@H]2O[C@H](CO)[C@@H](O)[C@H](O)[C@H]2O)[C@@H]2[C@@](C)(O)[C@@H](O)C[C@]12O`: the Potency entry was “inactive”.

As to `C/C(=C\CCC(C)(O)c1ccc(C)cc1)C(=O)O` (stereo not drawn), the Potency entry was “inactive”.

On to `C/C=C(\C)C(=O)O[C@H]1[C@H](O)[C@]2(COC(C)=O)[C@H](O)C[C@]3(C)C(=CCC4[C@@]5(C)CC[C@H](O[C@@H]6O[C@H](C(=O)O)[C@@H](O[C@@H]7O[C@H](CO)[C@@H](O)[C@H](O)[C@H]7O)[C@H](O)[C@H]6O[C@@H]6O[C@H](CO)[C@@H](O)[C@H](O)[C@H]6O)[C@](C)(CO)C5CC[C@]43C)[C@@H]2CC1(C)C` (stereo partly drawn), for which the activity change, negative = cytotoxicity was 7.17% [at 11.6 µM] (inactive).

With `COC1=Cc2c(nc3n(c2=O)C(C)C(=O)NC3(O)C(C)C)OC=C1` (stereo not drawn), the Potency result is “inactive”.

With `COc1c(C(CC(C)C)OC(C)=O)ccc(Oc2c(O)cc(C)cc2/C=C/C(C)=O)c1C(=O)O` (stereo not drawn), the Potency result was “inactive”.

With `COc1cc(O[C@@H]2O[C@H](CO)[C@@H](O)[C@H](O)[C@H]2O)c(CCC(=O)OC[C@H]2O[C@@H](Oc3cc(OC)c(C4OC(=O)C(C)(O)C4O)cc3CCC(=O)O)[C@H](O)[C@@H](O)[C@@H]2O)cc1C1OC(=O)C(C)(O)C1O` (stereo partly drawn), the activity change, negative = cytotoxicity is 3.59% [at 11.6 µM] (inactive).

On to `CC1CC(O)CC(C)(C)C1(O)CCO` (stereo not drawn), for which the Potency result was “inactive”.

For `CC(=O)c1c(O)cc2c(c1C)C(=O)CC(O)C2` (stereo not drawn), the Potency result is “inactive”.
